# Measurements from PubChem BioAssay.
# Records with an inconclusive call do not appear. Calls of active or inactive are those of the source.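 Rule for the calls, unless noted: active = viability at or below 10% of carrier control in both of two separate runs; inconclusive = viability at or below 10% in only one of the two runs; inactive = the rest.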
# Assays:
# [1] = reducers of endogenous Her2 protein level, primary screen, SKBR3 breast tumor cells, AlphaScreen, ATP viability (AID 461;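 active = Her2 level under about 52% in both replicate screens, with viability over 70% of control, limit read from the data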;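 for Her2 level: lower value means less Her2 protein in the cells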;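 for viability: percent of carrier control wells set as 100% viability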); settings: 18-24 h, measured here: SKBR3 viability, ATP luminescence, at 10 µM
# [2] = target: Receptor tyrosine-protein kinase erbB-2 (Homo sapiens) (UniProt P04626); assay: as above; settings: 18-24 h, at 10 µM, stronger effect = lower value
# [3] = SK-BR-3 cell growth inhibitors, pilot screen, 24 h, human (AID 572); settings: SK-BR-3 viability, CellTiter-Glo luminescence, at 10 µM, stronger effect = lower value;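 note: compound exposure lasted between 18 and 24 h rather than exactly 24 h; 100% = carrier-treated control wells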
# [4] = HUVEC growth inhibition – cell-based, human, primary screen (AID 575;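 active = viability at or below 30% in both replicate assays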;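 note: 100% = median of untreated cell wells with 0.1% DMSO on each plate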); settings: HUVEC proliferation, CellTiter-Glo luminescence, 72 h; at 10 µM; stronger effect = lower value
# [5] = growth inhibitors of H69AR lung tumor, primary screen, human, duplicate replicates (AID 580;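 active = viability at or under a set limit in both replicates, limit being median viability minus 3 SD, cut at about 48% in these data, passing the limit was not always enough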;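 note: 100% = mean luminescence of untreated wells and 0% = no signal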); settings: H69AR lung tumor cells viability, ATP luminescence, 72 h; at 10 µM; stronger effect = lower value
# [6] = reversal of MRP1-mediated doxorubicin resistance, pilot screen, H69AR cells, doxorubicin co-treatment (AID 601;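 active = viability loss from added drug above about 55%, and viability with drug at most 40%, in both replicates, limit read from the data, passing the limit was not always enough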); settings: CellTiter-Glo, 72 h, at 10 µM; for differential viability (reversal): stronger effect = higher value
# [7] = 384-well plate pilot, post-Golgi transport modulator project, inhibition of yeast transport mutant growth (AID 636; in the data active = inhibition above about 31%); settings: absorbance 615 nm, about 18 h, stronger effect = higher value
# [8] = growth suppression of yeast trafficking mutant, preliminary HTS, modulators of trafficking downstream of Golgi apparatus project, 1536-format plate, OD 615 nm (AID 637; in the data active = inhibition above about 30%); settings: yeast transport mutant growth, absorbance 615 nm, 18 h; stronger effect = higher value
# [9] = OD615 S. cerevisiae growth inhibition, permissive medium, pilot counter-assay, permissive growth control for S. cerevisiae lifespan shortening project (AID 705;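 active = growth inhibition above 25% in both replicates, a cutoff set 3 SD above the mean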); settings: OD615, 24 h, at 10 µM, stronger effect = higher value
# [10] = Restrictive medium S. cerevisiae growth inhibition, OD615, pilot screen of yeast lifespan reduction project, restrictive growth control (AID 706;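 active = growth inhibition above a set limit, 3 SD over mean compound inhibition, in both replicates, cut at about 43% in these data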;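 note: modified DeaD lifespan yeast strain shifted to restrictive glucose medium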); settings: OD615, 48 h, at 10 µM, stronger effect = higher value
# [11] = viability gain of MRP-1-high H69AR cells under doxorubicin, pilot screen, MRP-1 activator project, CellTiter-Glo, duplicate (AID 807;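 active = viability increase at or above a cutoff of the median across tested compounds plus 3 SD, cut at about 8.5% in these data, passing the limit was not always enough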;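 note: compound pretreatment 18-22 h then 72 h combined with doxorubicin; 0% = doxorubicin alone and 100% = vehicle without doxorubicin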); settings: H69AR viability with doxorubicin, CellTiter-Glo luminescence; at 10 µM; stronger effect = higher value
# [12] = growth suppression of beta-catenin knockout HCT116, pilot screen, human colon tumor cells (AID 823;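 active = cell viability at or below a set limit in both duplicate runs, the limit being the all-compound median minus 4 SD, cut at about 23% in these data, passing the limit was not always enough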;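 note: 0% = wells killed by 20 µM Hyamine and 100% = untreated DMSO cell wells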); settings: CellTiter-Glo, 60 h, at 10 µM, stronger effect = lower value
# [13] = growth suppression of PTEN-deleted HCT116, pilot screen, cell-based, HCT116 clonal line, CellTiter-Glo (AID 824;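 active = viability at or below 27.92% in each of two runs, the all-compound median minus 4 SD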;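 note: 0% = 20 µM Hyamine control and 100% = vehicle cell control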); settings: 60 h, at 10 µM, stronger effect = lower value
# [14] = inhibitors of the yeast RAM network, pilot screen, dse1pr::URA3 reporter, 5-FOA selection (AID 869;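 active = inhibition over a set limit, the all-compound mean plus 3 SD, in both replicate runs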;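 note: 0% = DMSO wells with no growth and 100% = 10 µM 1-NA-PP1 with full growth; RAM network block rescues cells from 5-FOA so hits raise OD615 growth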); settings: S. cerevisiae dse1pr::URA3 5-FOA growth, OD615, 2 d; at 10 µM; stronger effect = higher value; strain carries analog-sensitive mutant Cbk1 kinase
# [15] = RAM signaling pathway blockade in yeast – S. cerevisiae, Pdr1DBD-CYC8 efflux-inhibited sensitized strain, primary screen (AID 1298;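 active = RAM network inhibition above 8.4% in each of two replicates, 3 SD over the compound average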;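 note: 0% = DMSO untreated cells without growth and 100% = 10 µM 1-NA-PP1 full growth; higher means more yeast growth rescued from 5-FOA killing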); settings: S. cerevisiae cbk1-as DSE1-URA3 strain, 5-FOA growth OD615, 2 d; at 50 µM; stronger effect = higher value
# [16] = H69AR cells + 2 uM doxorubicin, measured here: viability with 2 uM doxorubicin, stronger effect = lower value
# [17] = H69AR cells, compound alone cytotoxicity
# Sequence of Receptor tyrosine-protein kinase erbB-2 (Homo sapiens) (P04626 whole entry, looked up): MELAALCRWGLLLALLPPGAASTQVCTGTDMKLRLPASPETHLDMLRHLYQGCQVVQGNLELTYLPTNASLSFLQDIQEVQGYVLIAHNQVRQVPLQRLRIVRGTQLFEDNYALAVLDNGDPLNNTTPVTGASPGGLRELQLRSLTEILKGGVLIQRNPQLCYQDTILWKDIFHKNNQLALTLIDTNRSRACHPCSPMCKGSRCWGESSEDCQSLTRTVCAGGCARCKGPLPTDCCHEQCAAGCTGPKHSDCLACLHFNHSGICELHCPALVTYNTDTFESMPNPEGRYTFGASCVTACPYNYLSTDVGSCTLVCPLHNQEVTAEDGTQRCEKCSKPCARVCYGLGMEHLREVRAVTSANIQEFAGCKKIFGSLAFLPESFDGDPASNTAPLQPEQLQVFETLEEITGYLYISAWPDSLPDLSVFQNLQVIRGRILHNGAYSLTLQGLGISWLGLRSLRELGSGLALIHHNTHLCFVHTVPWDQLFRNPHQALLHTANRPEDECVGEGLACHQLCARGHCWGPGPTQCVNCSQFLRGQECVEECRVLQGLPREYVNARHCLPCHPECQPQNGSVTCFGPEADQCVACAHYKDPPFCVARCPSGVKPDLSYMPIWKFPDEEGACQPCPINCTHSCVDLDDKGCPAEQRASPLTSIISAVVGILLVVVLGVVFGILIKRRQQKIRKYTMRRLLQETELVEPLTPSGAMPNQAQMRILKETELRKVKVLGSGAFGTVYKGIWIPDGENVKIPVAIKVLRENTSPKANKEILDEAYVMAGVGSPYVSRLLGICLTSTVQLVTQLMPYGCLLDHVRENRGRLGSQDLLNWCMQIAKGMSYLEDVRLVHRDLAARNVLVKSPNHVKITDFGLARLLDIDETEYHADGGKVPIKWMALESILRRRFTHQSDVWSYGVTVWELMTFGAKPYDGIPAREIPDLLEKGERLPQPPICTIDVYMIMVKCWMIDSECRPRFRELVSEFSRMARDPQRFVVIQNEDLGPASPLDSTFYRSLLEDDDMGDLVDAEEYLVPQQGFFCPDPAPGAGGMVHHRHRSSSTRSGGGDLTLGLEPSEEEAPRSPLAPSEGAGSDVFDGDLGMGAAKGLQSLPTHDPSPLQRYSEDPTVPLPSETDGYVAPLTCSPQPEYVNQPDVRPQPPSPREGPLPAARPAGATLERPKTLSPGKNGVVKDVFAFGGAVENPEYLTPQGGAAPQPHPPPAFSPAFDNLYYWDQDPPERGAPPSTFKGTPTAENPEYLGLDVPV
SMILES,viability [1] [%],Her2 level [2],viability [3],viability [4],viability [5],differential viability (reversal) ([6]; H69AR cells + 2 uM doxorubicin),"viability [6, 16] [%]","viability [6, 17] [%]",inhibition [7],inhibition [8],growth inhibition [9],growth inhibition [10],viability increase [11],viability [12],viability [13],inhibition [14],RAM network inhibition [15]
CCC(=O)Nc1cccc(Br)c1,114,116% (inactive),114% (inactive),113% (inactive),95.4% (inactive),-2.25% (inactive),97.7,95.4,-4.4% (inactive),-8.06% (inactive),-9.21% (inactive),2.72% (inactive),-0.82% (inactive),96.4% (inactive),85.5% (inactive),-0.04% (inactive),-0.05% (inactive)
Cc1ccc(-c2noc(CN3CCN(c4ccccc4F)CC3)n2)cc1,89.5,95.5% (inactive),89.5% (inactive),121% (inactive),92.5% (inactive),-3.02% (inactive),95.5,92.5,1.87% (inactive),-1.5% (inactive),1.99% (inactive),-1.21% (inactive),-2.06% (inactive),93.3% (inactive),92.4% (inactive),-0.38% (inactive),3.79% (inactive)
COC(=O)c1ccc(-c2nn(C)c(=O)c3ccccc23)cc1,93.5,99.5% (inactive),93.5% (inactive),83.8% (inactive),94.6% (inactive),7.75% (inactive),86.9,94.6,-5.33% (inactive),4.17% (inactive),3.78% (inactive),6.35% (inactive),-2.27% (inactive),94.3% (inactive),91% (inactive),0.79% (inactive),-1.8% (inactive)
COc1nnc(-c2ccc(C)c(S(=O)(=O)NCCO)c2)c2ccccc12,93.5,108% (inactive),93.5% (inactive),110% (inactive),87.9% (inactive),-2.42% (inactive),90.3,87.9,-1.04% (inactive),-6% (inactive),-0.385% (inactive),10% (inactive),-1.67% (inactive),106% (inactive),101% (inactive),-0.06% (inactive),2.58% (inactive)
CC(=O)Nc1cccc(NC(=O)c2ccco2)c1,94,94% (inactive),94% (inactive),108% (inactive),91.5% (inactive),-0.085% (inactive),91.6,91.5,-2.21% (inactive),-11.7% (inactive),-5.76% (inactive),-3.89% (inactive),-4.18% (inactive),99.6% (inactive),98.1% (inactive),1.83% (inactive),0.76% (inactive)
COc1ccccc1N(CC(=O)NCc1ccccn1)S(C)(=O)=O,126,105% (inactive),126% (inactive),89.2% (inactive),95.7% (inactive),4.02% (inactive),91.6,95.7,-1.3% (inactive),-1.17% (inactive),-1.19% (inactive),-24.7% (inactive),-3.02% (inactive),97.3% (inactive),91.5% (inactive),0.815% (inactive),4.8% (inactive)
C=CCSc1nnc(Cc2c(C)[nH]c3ccccc23)o1,90.5,96% (inactive),90.5% (inactive),84.7% (inactive),92.2% (inactive),6.96% (inactive),85.3,92.2,-3.87% (inactive),-2.5% (inactive),1.6% (inactive),3.4% (inactive),-0.66% (inactive),99.7% (inactive),99.5% (inactive),-0.545% (inactive),1.36% (inactive)
CCn1cc(C(=O)NCC2CCCO2)c(=O)c2cc(S(=O)(=O)N(C)C)ccc21 (stereo not drawn),85.5,113% (inactive),85.5% (inactive),105% (inactive),88.6% (inactive),5.47% (inactive),83.1,88.6,-0.13% (inactive),-3.83% (inactive),-1.35% (inactive),1.3% (inactive),-0.77% (inactive),101% (inactive),94.9% (inactive),2.33% (inactive),1.14% (inactive)
CCCc1cc(C(=O)Nc2ccc(C(C)=O)cc2)no1,80.5,91% (inactive),80.5% (inactive),77.7% (inactive),99.5% (inactive),5.59% (inactive),93.9,99.5,1.92% (inactive),-1% (inactive),-0.51% (inactive),-1.09% (inactive),-0.27% (inactive),98.5% (inactive),104% (inactive),2.74% (inactive),6.52% (inactive)
Cn1c(C(=O)NCCCN2CCCCCC2)cc2c(=O)n(C)c3ccccc3c21,80,92.5% (inactive),80% (inactive),91.2% (inactive),87.2% (inactive),12% (inactive),75.1,87.2,4.36% (inactive),-3% (inactive),-1.14% (inactive),6.89% (inactive),-4.55% (inactive),76.1% (inactive),78.7% (inactive),1.04% (inactive),0% (inactive)
Cc1nnc(NC(=O)CSc2nc3c(c(=O)n2C)SC(C)C3)s1 (stereo not drawn),89,80% (inactive),89% (inactive),79.4% (inactive),84.8% (inactive),4.81% (inactive),80,84.8,-6.27% (inactive),4.17% (inactive),-11.1% (inactive),-18.2% (inactive),0.31% (inactive),104% (inactive),99.6% (inactive),2.09% (inactive),9.95% (inactive)
CCCc1nnc(NC(=O)NCCN2C(=O)C3C4C=CC(C4)C3C2=O)s1 (stereo not drawn),110,121% (inactive),110% (inactive),96.6% (inactive),97.8% (inactive),5.61% (inactive),92.2,97.8,1.87% (inactive),-13% (inactive),-2.99% (inactive),6.19% (inactive),-0.68% (inactive),101% (inactive),101% (inactive),-0.135% (inactive),3.27% (inactive)
O=C(c1ccc(Cl)s1)N1CCN(c2nc3ccccc3s2)CC1,84,78% (inactive),84% (inactive),69.4% (inactive),85.9% (inactive),-0.215% (inactive),86.1,85.9,-3.47% (inactive),2.5% (inactive),3.6% (inactive),-3.27% (inactive),0.2% (inactive),81% (inactive),83.7% (inactive),2.66% (inactive),2.18% (inactive)
COc1ccc(NC(=O)CSc2nnc(Cc3cccn3C)n2-c2ccc(F)cc2)cc1,96,112% (inactive),96% (inactive),94.4% (inactive),94.8% (inactive),-14.7% (inactive),110,94.8,-2.27% (inactive),-6.5% (inactive),4.66% (inactive),11.6% (inactive),-2.27% (inactive),88.8% (inactive),86% (inactive),2.56% (inactive),8.6% (inactive)
S=c1[nH]nc(-c2ccccc2)n1C1C=CCCC1 (stereo not drawn),95.5,104% (inactive),95.5% (inactive),97.4% (inactive),85% (inactive),0.65% (inactive),84.4,85,1.56% (inactive),-6.33% (inactive),2.92% (inactive),-1.09% (inactive),-1.61% (inactive),102% (inactive),101% (inactive),1.67% (inactive),2.63% (inactive)
COC(=O)CSc1nc2nc(C)cc(C)n2n1,99,96.5% (inactive),99% (inactive),88.8% (inactive),99.7% (inactive),5.46% (inactive),94.3,99.7,-3.73% (inactive),3.17% (inactive),-2.5% (inactive),1.47% (inactive),-0.51% (inactive),97.7% (inactive),91.2% (inactive),2.01% (inactive),2.93% (inactive)
O=C(NCc1ccc2c(c1)OCO2)C1CCCN(S(=O)(=O)c2cccc3cccnc23)C1 (stereo not drawn),95.5,85% (inactive),95.5% (inactive),70% (inactive),83.3% (inactive),5.17% (inactive),78.1,83.3,-4.93% (inactive),4% (inactive),-10.4% (inactive),-10.5% (inactive),-2.13% (inactive),84.9% (inactive),80.7% (inactive),0.32% (inactive),5.25% (inactive)
COc1ccc(-n2ncc3c(N4CCC(C)CC4)ncnc32)cc1,100,106% (inactive),100% (inactive),56.2% (inactive),76.6% (inactive),35.3% (inactive),41.2,76.6,-4% (inactive),3% (inactive),-1.23% (inactive),-0.39% (inactive),-2.39% (inactive),101% (inactive),93.6% (inactive),1.94% (inactive),1.63% (inactive)
CCOC(=O)c1[nH]c(C)c(C(=O)NC)c1C,92,112% (inactive),92% (inactive),89.7% (inactive),98.8% (inactive),13.8% (inactive),85,98.8,-0.26% (inactive),-1.17% (inactive),-4.37% (inactive),-10.2% (inactive),-0.95% (inactive),109% (inactive),90.8% (inactive),1.32% (inactive),-1.66% (inactive)
